Screens deposited in PubChem BioAssay by The Scripps Research Institute Molecular Screening Center.
In the library only some 4.1% were active in any assay of this set; here they are far more common.
hgDAF12 agonist: agonists of H. glycines DAF-12 nuclear receptor; HEK293 GAL4-hgDAF12 UAS-luciferase reporter, agonist luminescence; normalized to butyrate control; activation, % at 6.8 µM; 1.8% of 370,000 active; AID 687014;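 active = activation above a cutoff set at the mean of all screened compounds plus 3 SD, cut at about 10% in these data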;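 also: 0% = DMSO wells and 100% = sodium butyrate wells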
hcDAF-12 act: H. contortus DAF-12 activation, primary screen | HEK293 hcDAF-12 lit1-tk-luc reporter, luminescence; 0% DMSO, 100% Δ7-dafachronic acid | activation, % at 6.8 µM | 1.4% of 370,000 active | AID 652067;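 active = activation above the mean of all tested compounds plus 3 SD, cut at about 5.5% in these data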;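 also: 100% = response to 3 µM Δ7-dafachronic acid high control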
ssDAF-12 act: S. stercoralis DAF-12 activation, primary screen. HEK293 ssDAF-12/GRIP1 lit1-tk-luc reporter, luminescence; % of 3 µM dafachronic acid response. AID 652126. 1% of 370,000 active. activation, % at 6.8 µM;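 active = activation above the mean over all tested compounds plus 3 SD, cut at about 0.9% in these data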;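 also: 0% = DMSO-only wells and 100% = 3 µM delta7-dafachronic acid wells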
DAX1 inh-1: inhibitors of human orphan nuclear receptor DAX1 (NR0B1). P51843. HEK293 Gal4-DAX1 luciferase reporter, luminescence. inhibition, % at 6.75 µM. 0.99% of 340,000 active. AID 504766;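 active = inhibition above the mean over all tested compounds plus 3 SD, cut at about 4.2% in these data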;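 also: 0% = DAX1-transfected cells with DMSO and 100% = empty-vector control cells with DMSO; inhibition shows as a rise in luminescence from relieved DAX1 repression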
Target sequence (P51843 207-470 limits assumed): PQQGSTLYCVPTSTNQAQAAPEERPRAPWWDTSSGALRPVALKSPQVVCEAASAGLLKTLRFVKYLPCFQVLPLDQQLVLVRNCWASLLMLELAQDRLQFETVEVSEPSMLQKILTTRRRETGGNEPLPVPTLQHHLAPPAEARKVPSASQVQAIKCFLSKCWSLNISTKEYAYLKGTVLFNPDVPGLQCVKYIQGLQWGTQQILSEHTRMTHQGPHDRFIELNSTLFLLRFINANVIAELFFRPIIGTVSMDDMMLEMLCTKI
DAX1 inh-2: DAX1 (NR0B1) inhibition, primary screen; 1.1% of 370,000 active; HEK293T StAR-luciferase reporter, SF-1/DAX-1 repression relief; inhibition, % at 6.8 µM;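 active = inhibition above the mean over all tested compounds plus 3 SD, cut at about 3.6% in these data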;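 also: 0% = DAX-1 cells with DMSO and 100% = cells lacking DAX-1 with DMSO; higher inhibition means more luminescence from relief of DAX-1 repression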
LXRb hcDAF ctr: activates human LXR-beta, counter-screen for hcDAF-12 agonists; shares compounds with hcDAF-12 act; HEK293 Gal4-LXR tk-luc reporter, luminescence, 24 h; normalized: DMSO 0%, positive control 100%; activation, % at 6.8 µM; 3,400 tested, under 10 active; AID 743027;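 active = mean percent activation of the reporter above a cutoff set as the average over tested compounds plus their standard deviation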
hcDAF12 conf: hcDAF-12 agonism, confirmation assay; activation, % at 6.8 µM; shares compounds with hcDAF-12 act; HEK293 hcDAF-12 lit1-tk-luc reporter, luminescence; % of Δ7-dafachronic acid response; AID 743032; 61% of 3,400 active;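 active = mean activation across triplicate tests above the threshold derived from the earlier primary screen, cut at about 5.5% in these data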;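 also: 0% = DMSO only wells and 100% = 3 µM Δ7-dafachronic acid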
hgDAF12 ag: hgDAF-12 agonism, confirmation assay; shares compounds with hgDAF12 agonist; HEK293 GAL4-hgDAF12 luciferase reporter, agonist mode; percent of butyrate response; activation, % at 6.8 µM; 80% of 3,300 active;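 active = mean activation over triplicate wells above the hit cutoff derived from the earlier primary screen, cut at about 11% in these data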;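 also: 0% = DMSO low control and 100% = 2 mM sodium butyrate high control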
LXRb DAF12 ctr: LXR-beta agonism as DAF-12 counter-screen | shares compounds with hgDAF12 agonist | HEK293 Gal4-LXR luciferase reporter, 24 h | activation, % at 6.8 µM | 3,300 tested, under 10 active | AID 743051;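 active = mean activation of the triplicate above a set limit carried over from the primary screen, none filed active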
An asterisk follows results filed as active.

For COC(=O)[C@]1(CNC(=O)c2cc(F)ccc2F)CC(=O)N(C)[C@@H]1c1ccccc1 the results were hgDAF12 agonist -1, hcDAF-12 act 0, ssDAF-12 act -1 and DAX1 inh-2 0.
CN(C)c1ccc(-c2nc3ccccn3c2/N=C/c2ccc(Br)cc2)cc1 was read as hgDAF12 agonist 16*, hcDAF-12 act 7.5*, ssDAF-12 act 1.4*, DAX1 inh-1 0, DAX1 inh-2 3, LXRb hcDAF ctr 1, hcDAF12 conf 5, hgDAF12 ag 8 and LXRb DAF12 ctr 1.
`Cc1csc2ncc(C(=O)NCCc3ccccc3)c(=O)n12` gave hgDAF12 agonist 14*, hcDAF-12 act 8.7*, ssDAF-12 act 1.9*, DAX1 inh-1 2, DAX1 inh-2 3, LXRb hcDAF ctr 0, hcDAF12 conf 6.3*, hgDAF12 ag 9 and LXRb DAF12 ctr 0.
For O=C(NN=C1CCCC1)c1cccs1 the results were hgDAF12 agonist 22*, hcDAF-12 act 7.0*, ssDAF-12 act 1, DAX1 inh-1 3, DAX1 inh-2 4.4*, LXRb hcDAF ctr 0, hcDAF12 conf 1, hgDAF12 ag 4 and LXRb DAF12 ctr 0.
For Cc1ccc2nc3c(cc(C(=O)NCc4ccccc4)c(=N)n3CCCn3ccnc3)c(=O)n2c1 the results were hgDAF12 agonist 0, hcDAF-12 act -1, ssDAF-12 act -1, DAX1 inh-1 0 and DAX1 inh-2 0.
For CCCn1c2ccc(C)cc2c2nnc(SCCN3CCOCC3)nc21 the results were hgDAF12 agonist 0, hcDAF-12 act 1, ssDAF-12 act -1, DAX1 inh-1 0 and DAX1 inh-2 -1.
Screening CN(c1ccccc1)S(=O)(=O)c1cccc(C(=O)NCCc2c[nH]c3ccccc23)c1 returned hgDAF12 agonist 0, hcDAF-12 act -1, ssDAF-12 act -1, DAX1 inh-1 -1 and DAX1 inh-2 -1.
`COc1cc(C(C)=O)ccc1OCC(O)Cn1nc(C)c(Br)c1C` (configuration not stated) gave hgDAF12 agonist -1, hcDAF-12 act -1, ssDAF-12 act -2, DAX1 inh-1 1 and DAX1 inh-2 0.
For Cn1c(NC(=O)CCc2ccccc2)cc(=O)n(C)c1=O the results were hgDAF12 agonist 14*, hcDAF-12 act 9.4*, ssDAF-12 act 1.6*, DAX1 inh-1 1, DAX1 inh-2 4.1*, LXRb hcDAF ctr 1, hcDAF12 conf 7.5*, hgDAF12 ag 13* and LXRb DAF12 ctr 1.
`O=C(Nc1ccc(Cl)cc1)N1CCN(Cc2nc3ccccc3c(=O)[nH]2)CC1` gave hgDAF12 agonist 0, hcDAF-12 act -2, ssDAF-12 act -1 and DAX1 inh-2 1.
For CCc1ccccc1N(C1=NCCCS1)S(=O)(=O)c1ccc(C(C)(C)C)cc1 the results were hgDAF12 agonist -2, hcDAF-12 act 0, ssDAF-12 act -1, DAX1 inh-1 1 and DAX1 inh-2 -1.
`CC1(c2ccc(NC(=O)c3ccccc3F)cc2)CC1(Cl)Cl` (configuration not stated) gave hgDAF12 agonist 17*, hcDAF-12 act 9.6*, ssDAF-12 act 1, DAX1 inh-1 4.3*, DAX1 inh-2 3, LXRb hcDAF ctr 1, hcDAF12 conf 6.3*, hgDAF12 ag 16* and LXRb DAF12 ctr 1.
Screening O=C1c2ccccc2C(=O)N1CCOc1ccccc1 returned hgDAF12 agonist 14*, hcDAF-12 act 6.9*, ssDAF-12 act 1.2*, DAX1 inh-1 2, DAX1 inh-2 3, LXRb hcDAF ctr 1, hcDAF12 conf 8.8*, hgDAF12 ag 17* and LXRb DAF12 ctr 0.
Screening CCC(=O)N1CCC(C(=O)NC2CCCc3ccccc32)CC1 (configuration not stated) returned hgDAF12 agonist 0, hcDAF-12 act -2, ssDAF-12 act -1 and DAX1 inh-2 -1.
For COc1nc(C)ccc1-c1noc(-c2cccs2)n1 the results were hgDAF12 agonist 14*, hcDAF-12 act 8.4*, ssDAF-12 act 0, DAX1 inh-2 3, LXRb hcDAF ctr 1, hcDAF12 conf 6.2*, hgDAF12 ag 16* and LXRb DAF12 ctr 1.
`CC(C)NC(=O)c1cc(-c2ccc3c(c2)OCO3)on1` gave hgDAF12 agonist 14*, hcDAF-12 act 6.6*, ssDAF-12 act 0, DAX1 inh-1 2, DAX1 inh-2 3, LXRb hcDAF ctr 1, hcDAF12 conf 5, hgDAF12 ag 14* and LXRb DAF12 ctr 1.
`CC(C)c1nnc(NC(=O)C2CCCO2)s1` (configuration not stated) gave hgDAF12 agonist 4, hcDAF-12 act 0, ssDAF-12 act -1, DAX1 inh-1 0 and DAX1 inh-2 2.
For O=C(Cn1cc(SCc2cccc(Cl)c2)c2ccccc21)N1CCOCC1 the results were hgDAF12 agonist 6, hcDAF-12 act 7.8*, ssDAF-12 act 0, DAX1 inh-1 1, DAX1 inh-2 1, LXRb hcDAF ctr 0 and hcDAF12 conf 3.
For CCOc1cc(C2NN=C(c3ccccc3)S2)ccc1OCc1ccccc1Cl (configuration not stated) the results were hgDAF12 agonist 16*, hcDAF-12 act 8.7*, ssDAF-12 act 1.4*, DAX1 inh-1 5.9*, DAX1 inh-2 3, LXRb hcDAF ctr 2, hcDAF12 conf 9.2*, hgDAF12 ag 16* and LXRb DAF12 ctr 1.
For Cc1cccc(C2=NN(c3ccc(Br)cc3)[C@@H](C(=O)N3CCOC3=O)[C@@H]2c2ccccc2)c1 the results were DAX1 inh-1 0.
`COc1ccc(CCC[C@H](CCC(=O)N(c2ccccc2)c2ccccc2)CCc2ccccc2)cc1` gave hgDAF12 agonist 1, hcDAF-12 act -3, ssDAF-12 act -1 and DAX1 inh-2 -1.
COc1cccc(C(=O)O/N=C(\N)c2ccc(C)cc2)c1 was read as hgDAF12 agonist 16*, hcDAF-12 act 9.7*, ssDAF-12 act 0, DAX1 inh-1 4.5*, DAX1 inh-2 2, LXRb hcDAF ctr 1, hcDAF12 conf 7.2*, hgDAF12 ag 20* and LXRb DAF12 ctr 1.
